Here are results for 14 compounds from PubChem BioAssay (NCATS).

In assay [1] the test system is HaCat. Put plainly: Cytotoxic Profiling of Annotated Libraries Using Quantitative High-Throughput Screening (AID 1296008). Also: nearly all actives have a fitted effect of over 60% in size. The following applies: Five cell lines viability, CellTiter-Glo ATP luminescence, 48-72 h; max response: active compounds read low. The essentials: (§1)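 Cytotoxicity was measured as CellTiter-Glo ATP luminescence, read after 10 min at room temperature. Compound treatment of the cells lasted 48 or 72 hr at 37 degrees Celsius in a qHTS format.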

Assay [2] relates to NIH3T3. The assay is described as above. The following applies: Five cell lines viability, CellTiter-Glo ATP luminescence, 48-72 h; max response: active compounds read low. The essentials: as §1
For a further assay, the system named is MCC-13. Kind of assay: qHTS assay to identify novel small-molecules to repurpose for Merkel cell carcinoma treatment (AID 1296009). Also: nearly all actives have a fitted effect of over 60% in size. As to conditions: MCC and control cell lines, CellTiter-Glo viability, 72 h; series mostly up to 46 µM. Summed up: (§2)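 Cell viability, measured as CellTiter-Glo luminescence, was normalized between DMSO and no-cell wells. The cells had been exposed to 8- or 11-point compound dilutions for 72 hr at 37 degree celsius.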
In general terms: Quantitative high-throughput screening tests each substance at several concentrations.

A further assay concerns MCC-26. The description is as above. The following applies: MCC and control cell lines, CellTiter-Glo viability, 72 h; series mostly up to 46 µM. Summed up: as §2
A general note: ATP-based viability assays read luminescence as a measure of living cells.

The subject of a further assay is MKL-1. The assay is described as above. The following applies: MCC and control cell lines, CellTiter-Glo viability, 72 h; series mostly up to 46 µM. Summed up:
as §2

Another assay has as its system MKL-2. Described as above. As to conditions: MCC and control cell lines, CellTiter-Glo viability, 72 h; series mostly up to 46 µM. Summed up:
as §2

The subject of a further assay is C33A. Put plainly: Primary qHTS to identify gynecologic anti-cancer compounds using libraries of approved drugs and bioactive compounds (AID 1345084). Also: nearly all actives have a fitted effect of over 55% in size. The following applies: Gynecologic cancer cell panel viability, ATPlite luminescence, 48 h; series mostly up to 57.5 µM. The essentials:
(§3)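 Cytotoxicity screen measuring ATP content by luciferase luminescence. Each compound is applied at five concentrations for 48 h at 37 C with 5% CO2.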

The test system of another assay is CAOV3. Described as above. As to conditions: Gynecologic cancer cell panel viability, ATPlite luminescence, 48 h; series mostly up to 57.5 µM. The essentials:
as §3

The test system of another assay is CASKI. Described as above. The following applies: Gynecologic cancer cell panel viability, ATPlite luminescence, 48 h; series mostly up to 57.5 µM. Summed up: as §3
A further assay has as its system Es-2. Described as above. As to conditions: Gynecologic cancer cell panel viability, ATPlite luminescence, 48 h; series mostly up to 57.5 µM. Summed up: as §3
For a further assay, the system named is HeLa. The assay is described as above. As to conditions: Gynecologic cancer cell panel viability, ATPlite luminescence, 48 h; series mostly up to 57.5 µM. Summed up: as §3
The test system of a further assay is JEG-3. The description is as above. The following applies: Gynecologic cancer cell panel viability, ATPlite luminescence, 48 h; series mostly up to 57.5 µM. The essentials:
as §3

The subject of the next assay is OV90. The description is as above. The following applies: Gynecologic cancer cell panel viability, ATPlite luminescence, 48 h; series mostly up to 57.5 µM. Summed up:
as §3

The next assay has as its system UISO. Kind of assay: qHTS assay to identify novel small-molecules to repurpose for Merkel cell carcinoma treatment (AID 1296009). Also: nearly all actives have a fitted effect of over 60% in size. As to conditions: MCC and control cell lines, CellTiter-Glo viability, 72 h; series mostly up to 46 µM. Summed up:
as §2

In the next assay the test system is WaGa. Described as above. The following applies: MCC and control cell lines, CellTiter-Glo viability, 72 h; series mostly up to 46 µM. Summed up: as §2
Another assay has as its system KB-3-1. Kind of assay: Cytotoxic Profiling of Annotated Libraries Using Quantitative High-Throughput Screening (AID 1296008). Also: nearly all actives have a fitted effect of over 60% in size. The following applies: Five cell lines viability, CellTiter-Glo ATP luminescence, 48-72 h; max response: active compounds read low. Summed up: as §1
Assay [3] has as its system HACAT. Put plainly: qHTS assay to identify novel small-molecules to repurpose for Merkel cell carcinoma treatment (AID 1296009). Also: nearly all actives have a fitted effect of over 60% in size. The following applies: MCC and control cell lines, CellTiter-Glo viability, 72 h; series mostly up to 44.8 µM. Summed up:
as §2

A further assay concerns Hek293T. Kind of assay: Primary qHTS to identify gynecologic anti-cancer compounds using libraries of approved drugs and bioactive compounds (AID 1345084). Also: nearly all actives have a fitted effect of over 55% in size. The following applies: Gynecologic cancer cell panel viability, ATPlite luminescence, 48 h, control line for the selectivity index; series mostly up to 57.5 µM. The essentials: as §3
The test system of assay [4] is NIH3T3. Kind of assay: qHTS assay to identify novel small-molecules to repurpose for Merkel cell carcinoma treatment (AID 1296009). Also: nearly all actives have a fitted effect of over 60% in size. The following applies: MCC and control cell lines, CellTiter-Glo viability, 72 h; at 44.8 µM (top of the series) unless noted. Summed up:
as §2

The structures appear in SMILES notation. Where “and” joins values, the source holds several entries; their conditions need not be identical. Equal values may be shown once. Records with an inconclusive call do not appear. Some structures have more than one record in an assay (separate samples or runs), and their calls can disagree. Unmarked numbers belong to inactive results. Calls of active or inactive are those of the source. Calls follow the shape of the dose curve; as a rule, active = well fitted curve in the direction sought with a large enough effect; inconclusive = small, poorly fitted or top-dose-only effect, or another doubt; inactive = no such curve, though single readings can be large; an effect the other way counts as inactive or inconclusive.
% is scaled to controls: 0 for no effect and ±100 for the full control effect; potency is read from the fitted curve at half-maximal effect.

Consider `CC(C)c1noc(N2CCC(COc3ccc(-c4ccc(S(C)(=O)=O)cc4)nc3)CC2)n1`, for which the max response in the assay with HaCat [1] is -15.4% and 4.61%; in the assay with NIH3T3 [2] it was -1.13% and 3.22%. Also, the Potency result in the assay on MCC-13, in the assay with MCC-26, in the assay on MKL-1, in the assay with MKL-2, in the assay with C33A and in the assay with CAOV3 was “inactive” throughout. The Potency result in the assay with CASKI, in the assay with Es-2, in the assay with HeLa, with JEG-3 and in the assay on OV90 was “inactive” in each case.
`CC=C1NC(=O)[C@H]2CSSCCC=C[C@H](CC(=O)N[C@H](C(C)C)C(=O)N2)OC(=O)[C@H](C(C)C)NC1=O`: the Potency is 0.0372 µM (active) in the assay with HaCat [1]; 46.9 nM (active) with NIH3T3 [2]; 0.235 µM (active) in the assay on MCC-13; 0.0662 µM (active) in the assay with MCC-26; 0.0166 µM (active) in the assay on MKL-2; 0.0166 µM (active) in the assay on UISO. Besides, the Potency in the assay on WaGa is 0.0264 µM (active).
On to `Nc1ccccc1NC(=O)c1ccc(CNC(=O)OCc2cccnc2)cc1`, for which the Potency with HaCat [1] is 13.2 µM (active) and 5.17 µM (active); with KB-3-1, 9.35 µM (active) and 7.31 µM (active); with MKL-1 it was 2.35 µM (active); in the assay with MKL-2, 0.296 µM (active); with UISO, 2.35 µM (active); in the assay on WaGa it was 0.296 µM (active). The Potency in the assay with C33A was 17.8 µM (active); in the assay with Es-2, 11.2 µM (active); in the assay with HeLa it was 10 µM (active); with JEG-3, 15.8 µM (active); in the assay with OV90 it was 0.631 µM (active). Also, the Potency entry in the assay with CAOV3 and in the assay with CASKI was “inactive” throughout.
Turning to `C=CC(=O)N1CCC[C@@H](n2nc(-c3ccc(Oc4ccccc4)cc3)c3c(N)ncnc32)C1`, the Potency was 1.32 µM (active) in the assay on HaCat [1] and 1.3 µM (active) in the assay with HACAT [3]. The max response with KB-3-1 is -15.2% and 0.931%. Moreover, the Potency result with MCC-13, in the assay on MKL-1, in the assay on UISO, with C33A, in the assay on CASKI and with Es-2 was “inactive” in each case. In addition, the Potency result in the assay with HeLa, in the assay on Hek293T, in the assay with JEG-3 and with OV90 was “inactive” in each case.
`O=C(O)c1ccc2c(c1)nc(Nc1cccc(Cl)c1)c1ccncc12`: the Potency with KB-3-1 is 20.6 µM (active); in the assay on MKL-2, 5.26 µM (active); with UISO, 4.18 µM (active); with CASKI, 35.5 µM (active). In the assay with KB-3-1, the max response is 6.46%. In addition, the compound was classed as inactive in the assay with NIH3T3 [2] and with NIH3T3 [4]. Further, the Potency entry in the assay with MCC-26, in the assay on MKL-1 and with JEG-3 was “inactive” each time.
As to `COC(=O)Nc1nc2ccc(C(=O)c3ccc(F)cc3)cc2[nH]1`, in the assay with HaCat [1], the outcome was inactive. In addition, the Potency with KB-3-1 was 833 nM (active) and 1.46 µM (active); with Es-2, 8.91 µM (active); in the assay on HeLa, 3.98 µM (active). In addition, the Potency entry in the assay on HACAT [3], with C33A, in the assay on CAOV3 and in the assay on OV90 was “inactive” each time.
For `O=C(O)Cn1nnc(-c2cc(N3CCC(Oc4cc(F)ccc4Br)CC3)no2)n1`, the compound was called inactive with HaCat [1]. For the same compound, the Potency in the assay on KB-3-1 was 3.72 µM (active) and 2.31 µM (active). Further, the Potency entry with HACAT [3], in the assay on MCC-13, in the assay with MCC-26, in the assay with MKL-1, with MKL-2 and in the assay on UISO was “inactive” throughout. The Potency result in the assay with WaGa, in the assay on C33A, with CASKI, in the assay with HeLa, in the assay with Hek293T and in the assay with JEG-3 was “inactive” each time. The Potency result with OV90 is “inactive”.
`O=C(CCCCCCNC(=O)c1cnc(N(c2ccccc2)c2ccccc2)nc1)NO`: the Potency with HaCat [1] was 16.6 µM (active); in the assay with KB-3-1 it was 11.8 µM (active) and 8.2 µM (active); with MKL-1, 9.35 µM (active); with MKL-2 it was 5.9 µM (active); in the assay with WaGa, 2.96 µM (active); in the assay with HeLa, 11.2 µM (active). Besides, the Potency in the assay on JEG-3 was 15.8 µM (active); in the assay with OV90 it was 8.91 µM (active).
In the case of `CCC1=C[C@@H]2CN(C1)Cc1c([nH]c3ccccc13)[C@@](C(=O)OC)(c1cc3c(cc1OC)N(C)[C@@H]1[C@@](O)(C(=O)OC)[C@H](OC(C)=O)[C@]4(CC)C=CCN5CC[C@]31[C@@H]54)C2`, the max response in the assay with HaCat [1] was -8.6%. The Potency was 0.0166 µM (active) in the assay with KB-3-1 and 0.0118 µM (active) with MKL-1.
Take `C=C1C(=CC=C2CCCC3(C)[C@@H]([C@H](C)C=CC=CC(O)(CC)CC)CC[C@@H]23)C[C@@H](O)C[C@@H]1O` (some centres undefined): the compound was classed as inactive in the assay with HaCat [1] and in the assay with KB-3-1. Also, the Potency entry in the assay on HACAT [3], in the assay with MCC-13, in the assay on MCC-26, with MKL-1 and in the assay with UISO was “inactive” each time. For the same compound, the Potency with MKL-2 is 14.8 µM (active); in the assay on WaGa, 11.8 µM (active).
`Cc1ccc(S(=O)(=O)Nc2cc(Cl)ccc2C(=O)Nc2nc(-c3ccccc3)cs2)cc1`: the call in the assay on HaCat [1] was inactive. Further, the max response in the assay with KB-3-1 was -7.08%. Further, the Potency entry in the assay with HACAT [3], in the assay on MCC-13, with MCC-26, with MKL-1, in the assay with MKL-2 and in the assay on WaGa was “inactive” in each case.
Take `O=C(O)C1(Cc2cccc(Nc3nccs3)n2)CCC(Oc2cccc(Cl)c2F)CC1` (centres undefined): the Potency is 5.26 µM (active) and 4.61 µM (active) in the assay on HaCat [1]; 2.35 µM (active) in the assay on KB-3-1; 10.5 µM (active) with MCC-13; 6.31 µM (active) in the assay with HeLa. In addition, the Potency entry in the assay with MCC-26, in the assay on MKL-2, with C33A, with CASKI, with Es-2 and in the assay with Hek293T was “inactive” each time. Further, the Potency entry in the assay with JEG-3 and with OV90 was “inactive” throughout.
For the compound `Cc1cccc(C=NNc2cc(N3CCOCC3)nc(OCCc3ccccn3)n2)c1`, the max response in the assay on HaCat [1] was -6.14%. The Potency entry with MCC-13, with MCC-26 and in the assay with WaGa was “inactive” each time. In addition, the results for the Potency in the assay on MKL-1 and in the assay on MKL-2 were 20.9 µM (active) and 16.6 µM (active), respectively.
In the case of `COc1cc(C)c(Sc2cnc(NC(=O)c3ccc(CNC(C)C(C)C)cc3)s2)cc1C(=O)N1CCN(C(C)=O)CC1` (centres undefined), the Potency is 5.9 µM (active) with HaCat [1]; 13.2 µM (active) and 13 µM (active) with NIH3T3 [2]; 18.7 µM (active) in the assay on UISO. In addition, the Potency result in the assay with MKL-2, in the assay with C33A, with Es-2, in the assay on Hek293T, in the assay with JEG-3 and in the assay with OV90 was “inactive” each time.
